Laboratory results as given in PubChem BioAssay AID624296 (National Center for Advancing Translational Sciences (NCATS), 2012).
Where “and” joins values, the source holds several entries; their conditions need not be identical. Equal values may be shown once. Among all 350,000 compounds or so, about 9,900 (2.8%) were called active. Another 15% or so got no clear call; they are omitted. The call rests on the fitted dose curve; in most records, active means well fitted activation curve with a large enough effect; inconclusive means small, poorly fitted or top-dose-only effect; inactive means no such curve, though single readings can be large or run the other way. Shown is part of a subset that was picked to be rich in actives. Entries that show only a call come without a potency. More than one record can exist for a structure, and the calls need not agree.

Experiment: A quantitative high throughput screen for small molecules that induce DNA re-replication in MCF 10a normal breast cells. Further: nearly all actives have a fitted effect of over 50% in size.
Details: MCF 10A DNA re-replication, Hoechst nuclear intensity, 48 h; series mostly up to 46.1 µM
Potency means the concentration at half of the fitted maximal effect.

Compound | Potency
O=C(O)C1=C[C@H](c2cccs2)C[C@H](OCCCCO)O1 | inactive
OCc1ccc(-c2ccccc2)c(-c2ccccc2)c1 | 23.1 µM (active)
O=C(c1nnc(-c2ccc(Cl)cc2)o1)C1CCCC1 | inactive
CC(=O)c1c(C)oc2ccc(NS(=O)(=O)c3ccc(C(=O)O)cc3)cc12 | inactive
CCOC(=O)CCCN1CC(O)=C(c2nc3ccccc3s2)C1=N | inactive
COc1ccc(Cl)cc1NC(=O)CN1CCN(C(=O)N2CCOCC2)CC1 | inactive
C/C(=C\c1ccccc1)C1NC(=O)c2c(sc3c2CCCC3)N1 (centres undefined) | 20.6 µM (active)
Cc1ccc(-c2nnc(-c3ccc(NC(=O)c4cccs4)cc3)o2)cc1 | inactive
Nc1nnc2c(C(F)(F)F)nc3ccccc3n12 | inactive
CCCn1c(N)c(C(=O)CSc2nnc3n2CCCCC3)c(=O)[nH]c1=O | inactive
COc1ccc(OC)c(NC(=O)COC(=O)Cc2ccsc2)c1 | inactive
COc1ccc(CCNC(=O)CCn2c(=O)c3ccccc3n(CC(=O)NCC3CCCO3)c2=O)cc1OC (centres undefined) | inactive
O=C(CN1CCCC1)Nc1sc2c(c1C(=O)Nc1ccccc1)CCCC2 | inactive
COC(=O)Cc1csc(/N=C/c2c(O)n(-c3cccc(C(F)(F)F)c3)c(=O)c3ccccc23)n1 | inactive and 3.26 µM (active)
Cc1nnc(NC(=O)Nc2ccc(Cl)c(Cl)c2)s1 | inactive
CC(=O)Nc1ccc(NC(=O)CN2CCCC(C)C2)c(Cl)c1 (centres undefined) | inactive
CCCOc1ccc(C(=O)NCCc2ccccc2)cc1 | inactive
O=C1COc2ccc(C(=O)COC(=O)CCOc3ccccc3)cc2N1 | inactive
O=C(NN=Cc1ccc([N+](=O)[O-])cc1)C1CC1 | inactive
Cn1c(=O)c2c(SCC(=O)N3CCOCC3)nc(C3CC3)nc2n(C)c1=O | inactive
O=C(Nc1c[nH]c(=O)[nH]c1=O)OCc1ccccc1 | inactive
NC(=O)c1c(Nc2nc3c(F)cccc3s2)sc2c1CCCC2 | 20.6 µM (active)
CCN(C[C@H]1N[C@@](CC)(C(=O)OC)[C@H]2C(=O)N(Cc3ccccc3)C(=O)[C@@H]12)S(=O)(=O)c1ccc(C(F)(F)F)cc1 | inactive
COc1ccc(-c2cc(C(=O)NCCCN3CCCC3=O)c3ccccc3n2)cc1OC | inactive
COC(=O)C1CCN(C(=O)COC(=O)c2cc(S(=O)(=O)N3CCOCC3)ccc2C)CC1 | inactive
CC(=O)Nc1ccc(OCC(=O)NCc2ccc(C)cc2)cc1 | 1.16 µM (active)
COc1ccc(CCNC(=O)COC(=O)c2cnc(Cl)c(Cl)c2)cc1 | inactive
CCOC(=O)c1sc(NC(=O)CSc2nnc(-c3ccco3)o2)c(C(=O)OCC)c1C | inactive
CCC(C)N1C(=O)S/C(=C/c2ccc(Sc3nc4ccccc4[nH]3)o2)C1=O (centres undefined) | 8.2 µM (active)
